Reference: ChEMBL document CHEMBL2218924, “A broad activity screen in support of a chemogenomic map for kinase signalling research and drug discovery” (Biochem J, 2013)

molecular target: Tyrosine-protein kinase Lck (Homo sapiens) (UniProt P06239); details: at 10 µM
Sequence (P06239 2-509 limits assumed): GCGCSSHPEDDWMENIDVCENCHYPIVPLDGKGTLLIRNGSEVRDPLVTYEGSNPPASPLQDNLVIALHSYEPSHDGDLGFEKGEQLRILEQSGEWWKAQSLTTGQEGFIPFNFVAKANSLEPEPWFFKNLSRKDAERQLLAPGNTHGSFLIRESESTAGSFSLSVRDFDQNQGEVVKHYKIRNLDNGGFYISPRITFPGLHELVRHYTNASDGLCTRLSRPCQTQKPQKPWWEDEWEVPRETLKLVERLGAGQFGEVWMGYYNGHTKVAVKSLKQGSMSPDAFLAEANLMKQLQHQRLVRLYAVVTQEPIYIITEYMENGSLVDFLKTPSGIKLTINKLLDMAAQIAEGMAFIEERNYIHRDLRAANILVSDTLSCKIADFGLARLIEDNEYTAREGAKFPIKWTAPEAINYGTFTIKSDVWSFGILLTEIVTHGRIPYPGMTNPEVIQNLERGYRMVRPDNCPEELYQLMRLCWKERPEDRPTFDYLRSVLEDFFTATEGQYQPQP

Question: For `COc1cc2ncnc(Nc3ccc(Oc4ccccc4)cc3)c2cc1OC`, which residual activity is on record?
Answer: -1%

Question: For `Oc1c2ccccc2c2c3c(cccc13)N=N2`, which residual activity is on record?
Answer: 69%

Question: How did the residual activity turn out when `Cc1nc2cc3nc(-c4cccs4)cnc3cc2n1C` was run?
Answer: 54%

Question: Which residual activity does the source give for `Cn1nc2c3c(cccc31)C(=O)c1ccccc1-2` here?
Answer: 93%

Question: Which residual activity does the source give for `CO[C@H]1[C@@H](OC)C[C@H](C)[C@@H](OC)C2=CC(=O)C=C(NC(=O)/C(C)=C/C=C/[C@H](OC)[C@@H](OC(N)=O)/C(C)=C/[C@@H]1C)C2=O` here?
Answer: 86%

Question: For `COc1ccc(CNc2nc(N(CCO)CCO)nc3c2ncn3C(C)C)cc1`, which residual activity is on record?
Answer: 77%

Question: For `O=[N+]([O-])c1ccc(-c2nc(-c3ccc(F)cc3)c(-c3ccncc3)[nH]2)cc1`, which residual activity is on record?
Answer: 86%

Question: Which residual activity does the source give for `COc1ccc(S(=O)(=O)N(CCO)c2ccccc2CN(C)C/C=C/c2ccc(Cl)cc2)cc1` here?
Answer: 51%

Question: `N#Cc1cnc2cnc(NCc3cccnc3)cc2c1Nc1ccc(F)c(Cl)c1` was tested. Which residual activity did it give?
Answer: 20%

Question: With `CCN(CC)C(=O)c1ccc(Nc2nc(OCC3CCCCC3)c3nc[nH]c3n2)cc1` as the compound, how does the residual activity read?
Answer: 3%

Question: For `N#CCCc1ccc2c(c1)-c1[nH]c3ccc([N+](=O)[O-])cc3c1CC(=O)N2`, which residual activity is on record?
Answer: 13%

Question: How did the residual activity turn out when `O=C1Nc2ccccc2/C1=C1/Nc2ccccc2/C1=N\OCCC(O)CO` (stereo not given) was run?
Answer: 5%

Question: How did the residual activity turn out when `Cc1cc(Nc2nc(-c3ccccc3)nc3ccccc23)n[nH]1` was run?
Answer: 6%

Question: `O=C(Nc1cccc(Nc2nccc(Nc3cccc(C(F)(F)F)c3)n2)c1)C1CC1` was tested. Which residual activity did it give?
Answer: 19%

Question: `O=c1c2ccccc2[nH]c(=S)n1CCN1CCC(=C(c2ccc(F)cc2)c2ccc(F)cc2)CC1` was tested. Which residual activity did it give?
Answer: 107%

Question: How did the residual activity turn out when `CN(C)CCCn1cc(C2=C(c3c[nH]c4ccccc34)C(=O)NC2=O)c2ccccc21` was run?
Answer: 49%

Question: With `Oc1ccc(-c2nc(-c3ccc(F)cc3)c(-c3ccncc3)[nH]2)cc1` as the compound, how does the residual activity read?
Answer: 45%

Question: Which residual activity does the source give for `O=C1NC(=O)c2cc(Nc3ccc(F)cc3)c(Nc3ccc(F)cc3)cc21` here?
Answer: 26%

Question: With `CN(C)c1ccc(/C=C2\C(=O)Nc3ccccc32)cc1` as the compound, how does the residual activity read?
Answer: 55%

Question: For `NC(=O)c1ccc2[nH]c(-c3ccc(Oc4ccc(Cl)cc4)cc3)nc2c1`, which residual activity is on record?
Answer: 72%

Question: Which residual activity does the source give for `Nc1nc(Nc2ccc(S(N)(=O)=O)cc2)nn1C(=S)Nc1c(F)cccc1F` here?
Answer: 16%

Question: With `CC[n+]1c(/C=C/N(C)c2ccccc2)n(-c2ccccc2)c2ccc(-c3nc4ccccc4s3)cc21` as the compound, how does the residual activity read?
Answer: 322%

Question: `COc1cc2ncnc(Nc3ccc(O)c(Br)c3)c2cc1OC` was tested. Which residual activity did it give?
Answer: 7%

Question: How did the residual activity turn out when `Cc1cccc(-c2[nH]c(C(C)(C)C)nc2-c2ccc3c(c2)OCO3)n1` was run?
Answer: 86%

Question: Which residual activity does the source give for `Nc1ccc2ncnc(NCCc3ccc(Oc4ccccc4)cc3)c2c1` here?
Answer: 45%

Question: Which residual activity does the source give for `Cc1cncc2cccc(S(=O)(=O)N3CCCN(C(=O)CN)C[C@H]3C)c12` here?
Answer: 68%

Question: For `Ic1cccc(CSc2nnc(-c3ccncc3)o2)c1`, which residual activity is on record?
Answer: 66%

Question: Which residual activity does the source give for `COc1cc2ncnc(Nc3ccc(NC(=O)c4ccccc4)cc3)c2cc1OC` here?
Answer: 17%

Question: How did the residual activity turn out when `CO[C@@H]1[C@H](N(C)C(=O)c2ccccc2)C[C@H]2O[C@]1(C)n1c3ccccc3c3c4c(c5c6ccccc6n2c5c31)C(=O)NC4` was run?
Answer: 5%

Question: How did the residual activity turn out when `Nc1cccc(-c2cc3c(Oc4cccc(O)c4)ncnc3[nH]2)c1` was run?
Answer: 7%

molecular target: Tyrosine-protein kinase Lck (Homo sapiens) (UniProt P06239); details: at 1 µM

Question: With `COc1cc2ncnc(Nc3ccc(Oc4ccccc4)cc3)c2cc1OC` as the compound, how does the residual activity read?
Answer: -2%

Question: `Oc1c2ccccc2c2c3c(cccc13)N=N2` was tested. Which residual activity did it give?
Answer: 89%

Question: With `Cc1nc2cc3nc(-c4cccs4)cnc3cc2n1C` as the compound, how does the residual activity read?
Answer: 89%

Question: How did the residual activity turn out when `Cn1nc2c3c(cccc31)C(=O)c1ccccc1-2` was run?
Answer: 106%

Question: Which residual activity does the source give for `CO[C@H]1[C@@H](OC)C[C@H](C)[C@@H](OC)C2=CC(=O)C=C(NC(=O)/C(C)=C/C=C/[C@H](OC)[C@@H](OC(N)=O)/C(C)=C/[C@@H]1C)C2=O` here?
Answer: 93%

Question: Which residual activity does the source give for `COc1ccc(CNc2nc(N(CCO)CCO)nc3c2ncn3C(C)C)cc1` here?
Answer: 104%

Question: How did the residual activity turn out when `O=[N+]([O-])c1ccc(-c2nc(-c3ccc(F)cc3)c(-c3ccncc3)[nH]2)cc1` was run?
Answer: 92%

Question: `COc1ccc(S(=O)(=O)N(CCO)c2ccccc2CN(C)C/C=C/c2ccc(Cl)cc2)cc1` was tested. Which residual activity did it give?
Answer: 105%

Question: `N#Cc1cnc2cnc(NCc3cccnc3)cc2c1Nc1ccc(F)c(Cl)c1` was tested. Which residual activity did it give?
Answer: 14%

Question: For `CCN(CC)C(=O)c1ccc(Nc2nc(OCC3CCCCC3)c3nc[nH]c3n2)cc1`, which residual activity is on record?
Answer: 20%

Question: How did the residual activity turn out when `N#CCCc1ccc2c(c1)-c1[nH]c3ccc([N+](=O)[O-])cc3c1CC(=O)N2` was run?
Answer: 24%

Question: Which residual activity does the source give for `O=C1Nc2ccccc2/C1=C1/Nc2ccccc2/C1=N\OCCC(O)CO` (stereo not given) here?
Answer: 5%

Question: For `Cc1cc(Nc2nc(-c3ccccc3)nc3ccccc23)n[nH]1`, which residual activity is on record?
Answer: 36%

Question: How did the residual activity turn out when `O=C(Nc1cccc(Nc2nccc(Nc3cccc(C(F)(F)F)c3)n2)c1)C1CC1` was run?
Answer: 57%

Question: `O=c1c2ccccc2[nH]c(=S)n1CCN1CCC(=C(c2ccc(F)cc2)c2ccc(F)cc2)CC1` was tested. Which residual activity did it give?
Answer: 83%

Question: `CN(C)CCCn1cc(C2=C(c3c[nH]c4ccccc34)C(=O)NC2=O)c2ccccc21` was tested. Which residual activity did it give?
Answer: 80%

Question: How did the residual activity turn out when `Oc1ccc(-c2nc(-c3ccc(F)cc3)c(-c3ccncc3)[nH]2)cc1` was run?
Answer: 80%

Question: Which residual activity does the source give for `O=C1NC(=O)c2cc(Nc3ccc(F)cc3)c(Nc3ccc(F)cc3)cc21` here?
Answer: 77%

Question: For `CN(C)c1ccc(/C=C2\C(=O)Nc3ccccc32)cc1`, which residual activity is on record?
Answer: 83%

Question: Which residual activity does the source give for `NC(=O)c1ccc2[nH]c(-c3ccc(Oc4ccc(Cl)cc4)cc3)nc2c1` here?
Answer: 105%

Question: How did the residual activity turn out when `Nc1nc(Nc2ccc(S(N)(=O)=O)cc2)nn1C(=S)Nc1c(F)cccc1F` was run?
Answer: 8%

Question: For `CC[n+]1c(/C=C/N(C)c2ccccc2)n(-c2ccccc2)c2ccc(-c3nc4ccccc4s3)cc21`, which residual activity is on record?
Answer: 92%

Question: How did the residual activity turn out when `COc1cc2ncnc(Nc3ccc(O)c(Br)c3)c2cc1OC` was run?
Answer: 21%

Question: With `Cc1cccc(-c2[nH]c(C(C)(C)C)nc2-c2ccc3c(c2)OCO3)n1` as the compound, how does the residual activity read?
Answer: 95%

Question: How did the residual activity turn out when `Nc1ccc2ncnc(NCCc3ccc(Oc4ccccc4)cc3)c2c1` was run?
Answer: 83%

Question: For `Cc1cncc2cccc(S(=O)(=O)N3CCCN(C(=O)CN)C[C@H]3C)c12`, which residual activity is on record?
Answer: 84%

Question: `Ic1cccc(CSc2nnc(-c3ccncc3)o2)c1` was tested. Which residual activity did it give?
Answer: 82%

Question: How did the residual activity turn out when `COc1cc2ncnc(Nc3ccc(NC(=O)c4ccccc4)cc3)c2cc1OC` was run?
Answer: 30%

Question: With `CO[C@@H]1[C@H](N(C)C(=O)c2ccccc2)C[C@H]2O[C@]1(C)n1c3ccccc3c3c4c(c5c6ccccc6n2c5c31)C(=O)NC4` as the compound, how does the residual activity read?
Answer: 5%

Question: With `Nc1cccc(-c2cc3c(Oc4cccc(O)c4)ncnc3[nH]2)c1` as the compound, how does the residual activity read?
Answer: 4%
